Pf growth 48h: P. falciparum growth inhibition at 48 hours (one generation) | Potency, µM (titrated, usually from 28.7 µM), inactives show at the highest dose activity change, negative = inhibition, usual class: inhibitors | actives 5.9% (n = 310,000) | P. falciparum luciferase growth in erythrocytes, 48 h; also: potency is read from the fitted curve at half-maximal effect
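Luciferase-expressing parasites in RBCs, 2% Hct / 0.1% parasitemia final; RPMI 1640 + 0.5% Albumax; 37 C, 5% CO2, one generation; luminescence read-out, lower signal = inhibition.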
Pf growth 96h: inhibits malaria parasite growth, 96 h | Potency, µM (doses to about 28.7 µM), for inactives: at the top dose activity change, negative = inhibition, actives largely listed as inhibitors | P. falciparum luciferase reporter growth, 96 h | actives 6.9% (n = 320,000); also: potency is read from the fitted curve at half-maximal effect
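Parasite growth measured via integrated firefly luciferase reporter in P. falciparum. Infected erythrocytes at 2% hematocrit, 0.05% parasitemia final were treated 96 hours at 37 C under 5% CO2, and luminescence was read.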
Giardia FBPA inh: blocks Giardia fructose-bisphosphate aldolase activity. purified Giardia FBPA. Potency, µM (top dose mostly 59.6 µM), without a hit: top-dose activity, negative = inhibition, most hits filed as inhibitors. A8B2U2. actives 0.71% (n = 290,000); also: potency is read from the fitted curve at half-maximal effect; nearly all actives have a fitted effect of over 55% in size
Target sequence (A8B2U2 whole entry, looked up): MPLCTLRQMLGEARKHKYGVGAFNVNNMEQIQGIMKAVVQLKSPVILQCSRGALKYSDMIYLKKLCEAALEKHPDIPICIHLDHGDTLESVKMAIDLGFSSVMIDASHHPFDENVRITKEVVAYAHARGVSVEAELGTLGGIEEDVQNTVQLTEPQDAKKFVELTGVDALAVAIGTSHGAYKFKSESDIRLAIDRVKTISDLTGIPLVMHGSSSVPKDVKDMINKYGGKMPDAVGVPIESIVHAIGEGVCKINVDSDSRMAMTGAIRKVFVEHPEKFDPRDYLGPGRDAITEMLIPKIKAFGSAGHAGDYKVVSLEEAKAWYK
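40 nM FBPA preincubated 10 min at RT with compound (up to 57.5 uM final), then substrate plus GAPDH/TPI/NAD/arsenate coupling and diaphorase/resazurin added. Fluorescence read after 20 min at RT, 525/598 nm.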
HCMV inh: human cytomegalovirus inhibition; activity change, negative = inhibition, % at 57.5 µM; HFF cells, HCMV-luciferase reporter, 72 h; active compounds read low; AID 1259415; actives 4.5% (n = 410,000); in the data active = activity change below about -60%; inconclusive = no clear call, values can overlap the other calls; inactive = above about -39%
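Two compound doses tested in HFFs infected with HCMV-luciferase, MOI 1 PFU/cell, 72 h at 37C. Lysate luminescence read with OneGlo; data normalized against buffer-only and 10uM Salinomycin inhibitor controls.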
Sm TGR inh: inhibitors of Schistosoma mansoni thioredoxin glutathione reductase. AID 485364. actives 3% (n = 360,000). purified TGR, DTNB reduction, TNB absorbance 405 nm. Q962Y6. Potency, µM (titrated, usually from 114 µM), without a hit: at the top dose activity change, negative = inhibition, hits mostly inhibitors; also: potency is read from the fitted curve at half-maximal effect; nearly all actives have a fitted effect of over 60% in size
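First, TGR (20 nM dispensed) and NADPH were mixed with compound. Second, a 15 min room-temperature incubation followed. Third, further NADPH and then DTNB were added to start the reaction. Finally, TNB absorbance was monitored kinetically.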
Numbers without * were called inactive; ? = inconclusive; nt = no result given; [ ] = another dose, or the depositor's remark. Shown are actives, neighbours in structure and some others; about 14% of the full set was active somewhere. Unless noted, calls follow the shape of the dose curve; as a rule, active = well fitted curve in the direction sought with a large enough effect; inconclusive = small, poorly fitted or top-dose-only effect, or another doubt; inactive = no such curve, though single readings can be large; an effect the other way counts as inactive or inconclusive. % is scaled to controls: 0 for no effect and ±100 for the full control effect.

SMILES | Pf growth 48h | Pf growth 96h | Giardia FBPA inh | HCMV inh | Sm TGR inh
CCOc1cc(C2NC(=O)NC(C)=C2C(=O)OCc2ccccc2)ccc1O (centres undefined) | 2.33µM* | -10.2% | -20.7% | -5.6 | -2.9%
O=C(CCC(=O)N1CCOc2ccc(Cl)cc21)NCCCN1CCC(Cc2ccccc2)CC1 | ? | ? | -1.9% | -74.7* | -1.1%
CCCc1nc2sc3c(c2c(=O)n1NC(=O)c1ccco1)CC(C)(C)OC3 | -15.1% | -28.0% | 7.0% | -20.8 | 11.2µM*
CCN(CC)c1nc(Nc2ccc(Cl)cc2)nc(OCC#N)n1 | -18.4% | nt | 0.0% | -67.7* | 2.6%
Cc1cccc(N2CCN(C(=O)c3ccc(CNc4c(N5CCC(C)CC5)c(=O)c4=O)cc3)CC2C)c1 (centres undefined) | ? | ? | 10.8% | -60.5* | -13.4%
O=C(CN1C(=O)/C(=C/c2ccc(Cl)cc2)SC1=S)NC1C=CS(=O)(=O)C1 (centres undefined) | 45.2% | 33.0% | -2.3% | -30.6 | -1.7%
CCOc1ccc(NC(C)c2cc(Cl)ccc2O)cc1 (centres undefined) | -2.4% | 0.5% | -16.0% | 13.8 | -23.8%
COCCCNC(=O)CN1C(=O)c2cccnc2Sc2ccccc21 | nt | nt | nt | 19.4 | -13.0%
O=C(NCCOc1ccccc1Cl)C(=O)NCCOc1ccccc1Cl | -2.9%[5.75 µM] | 2.94µM* | 3.3% | 37.2 | 18.3%
O=C(Nc1ccc(S(=O)(=O)Nc2nccs2)cc1)c1c(F)c(F)c(F)c(F)c1F | -7.7% | 3.7µM* | -3.3% | 7.0 | -7.4%
Cc1cccc(-n2ccnc2CN2CCN(C3CCCC3)C(CCO)C2)c1 (centres undefined) | -14.0% | 6.57µM* | 1.5% | -26.4 | ?
O=C(NC(=S)Nc1ccc(S(=O)(=O)Nc2nccs2)cc1)c1ccccc1F | -2.4% | -14.2% | 0.7% | -39.6 | -6.0%
Cc1ccc(NC(=O)CSC2=C(C#N)C(c3ccc4c(c3)OCO4)C3=C(CCCC3=O)N2)c(C)c1 (centres undefined) | ? | 6.0% | 2.5% | -64.6* | -25.2%
COc1cccc(NC(=O)c2ccc3nc(C)c(N(C)Cc4ccc(NC(C)=O)cc4)n3c2)c1 | nt | nt | nt | 1.6 | nt
CCCN(CCC)S(=O)(=O)c1ccc(NC(=O)COc2ccccc2)cc1 | nt | 9.28µM* | -3.9% | 1.9 | -0.3%
CCOc1ccc(CCNC(=O)C(C)n2nc(C)c3c(C)n(-c4ccccc4)nc3c2=O)cc1 (centres undefined) | ? | 13.1µM* | nt | -23.9 | 6.4%
Cc1ccccc1N1C(=O)c2sc3nc4c(c(=O)n3c2C1=O)CCC4 | ? | ? | -18.0% | nt | ?
CC(=O)N1CCc2cc(Br)cc(S(=O)(=O)NCCCN(C)Cc3ccccc3)c21 | ? | 1.8% | 4.9% | ? | -18.6%
COc1cc(Cl)c(C)cc1NC(=O)Cn1ncc2c3ccccc3n(Cc3ccccc3)c2c1=O | nt | nt | nt | 32.1 | -7.9%
CCc1ccc(CN(C)C(=O)c2cc(COc3cccc4cnccc34)on2)cc1 | ? | 31.3% | -13.1% | -99.0* | -25.3%
O=C(CSc1nnc(SCc2ccccc2)s1)N/N=C/C=C\c1ccco1 | 15.1% | ? | -28.0% | ? | 31.6µM*
CCC(C(=O)C(C)C(O)C(C)CCc1ccc(C)c(O)c1C(=O)O)C1OC(CC)(C2CC[C@@](O)(CC)C(C)O2)CC1C (some centres undefined) | 0.379µM* | 0.379µM* | 9.6% | nt | nt
CCC(=O)N(CCC(c1ccccc1)c1ccco1)Cc1cccs1 (centres undefined) | ? | ? | 7.4% | ? | 14.1µM*
Cc1nc2sc(C(c3ccco3)N3CCC(C)CC3)c(O)n2n1 (centres undefined) | -3.0% | 8.4% | -25.6% | 27.3 | 44.7µM*
C=C[C@H]1CCC=C2C(=O)CCC[C@@H]21 | nt | nt | -2.0% | nt | nt
SMILES | Pf growth 48h | Pf growth 96h | Giardia FBPA inh | HCMV inh | Sm TGR inh
CC1=C(C)SC(=C(C#N)c2nnc(N3CCOCC3)n2-c2ccccc2)S1 | ? | 9.28µM* | -5.6% | 4.9 | -10.2%
Cc1ccccc1-n1nnnc1SCC(=O)NC1CC1 | nt | nt | nt | 19.0 | nt
CCN1CCN(CCCNC(=O)c2cc3cc4ccc(OC)cc4nc3o2)CC1 | 13.1µM* | 45.2% | -1.9% | nt | -2.2%
Cc1ccc(S(=O)(=O)N(C)c2ccc(OCC(=O)Nc3nnc(C4CC4)s3)cc2)cc1 | 34.0% | -19.5% | 0.7% | 2.5 | -4.2%
CCN1C(=NCC(C)C)N[C@@H](c2ccccc2)[C@H](C(=O)OC)[C@H]1C | 35.4% | ? | 17.7% | nt | -15.3%
Nc1nc(NCc2ccccc2)nc(NCc2ccccc2)c1[N+](=O)[O-] | ? | ? | 1.4% | ? | 3.7%
O=C(NCC1CCN(c2ccc(S(=O)(=O)N3CCOCC3)cc2)CC1)c1cccc(Cl)c1 | nt | 11.7µM* | -0.4% | ? | 0.0%
COCOCCn1cc(CN2CCS(=O)(=O)N(Cc3ccc(-c4ccc(Cl)nc4)cc3)C(C)C2=O)nn1 (centres undefined) | nt | nt | nt | -20.0 | nt
CSc1nc(C)nc(N/C=C(\C#N)S(=O)(=O)c2ccccc2Cl)n1 | 32.8% | -5.6% | 12.9% | 12.2 | -7.6%
COc1cc(C2NC(=O)NC(C)=C2C(=O)OCc2ccccc2)ccc1O (centres undefined) | ? | ? | -20.9% | 16.3 | -11.7%
Oc1ccc(Cc2ccccc2Cl)c(O)c1 | nt | nt | nt | -4.7 | nt
COc1ccc(NC(=O)C(c2ccncc2)n2c(=O)c(-c3ccco3)nc3ccccc32)cc1 (centres undefined) | nt | nt | nt | 70.2 | nt
CCOc1ccc(-c2nnc(SCC(=O)Nc3cc(F)ccc3F)o2)cc1 | nt | nt | nt | ? | -35.5%
Cc1nc2sc(C(c3ccco3)N3CCN(c4cccc(Cl)c4)CC3)c(O)n2n1 (centres undefined) | 10.0% | 0.0% | -8.5% | -16.6 | 0.0%
CCc1noc(C)c1C(=O)Nc1cc(S(=O)(=O)N2CCCCC2)ccc1N(C)C | ? | ? | nt | 1.5 | -6.6%
Cc1onc(-c2c(Cl)cccc2Cl)c1C(=O)N1CCN(c2ccccc2F)CC1 | 13.1µM* | ? | -3.5% | -24.3 | -12.9%
CC(C)[C@H](NC(=O)[C@H](CCC(N)=O)NC(=O)CNC(=O)[C@@H]1CCCN1C(=O)[C@H](Cc1ccc(O)cc1)NC(=O)CN)C(=O)O | nt | nt | -2.1% | nt | nt
C=CCNC(=O)c1cc(-c2cccnc2)nc2ccccc12 | 9.6% | ? | 0.6% | 85.2 | -11.6%
O=C(O)C(=Cc1cccc([N+](=O)[O-])c1)c1ccc(Cl)cc1 | nt | nt | nt | 16.9 | nt
CN(C)CCNC(=O)c1cc2c(s1)-c1ccc(Cl)cc1SC2 | 2.62µM* | 52.2% | 3.0% | -99.8* | 15.3%
Cc1ccc(NC(=O)CN2C(=O)CC(c3ccc(C)c(C)c3)=Nc3ccccc32)cc1 | nt | nt | nt | 5.8 | 1.1%
COc1ccc(CCN2CC(O)=C(c3nc(C)cs3)C2=N)cc1OC | -2.1% | 21.3% | -5.0% | 38.6 | 0.4%
Cc1ccc(N(CC(=O)N2CCCCCC2)S(C)(=O)=O)c(C)c1 | nt | nt | nt | 6.5 | nt
CCCCC(=O)NC(c1ccc(N(C)C)cc1)c1ccc2cccnc2c1O (centres undefined) | ? | 47.2% | 2.0% | -102.2* | -22.7%
Cc1[nH]c2ccccc2c1/C=N/Nc1nc(Nc2ccc(F)cc2)nc(N2CCOCC2)n1 | 4.15µM* | 2.62µM* | -2.1% | -8.8 | -3.0%
CCCOc1ccc(/C=C/C(=O)Nc2sc(C)c(C)c2C(=O)OCC)cc1OC | nt | nt | nt | -5.2 | -2.1%

Screening results from PubChem BioAssay.
